# Laboratory results as given in ChEMBL document CHEMBL1157539, “Thousands of chemical starting points for antimalarial lead identification” (Nature, 2010).
# Tested on: HepG2
# Assay: GSK_TCMDC: Percent inhibition of human HepG2 cell line. Test compounds present at 10uM.
# Assay type: functional
row,SMILES,Inhibition [%]
1,COc1cccc(Nc2nc(C)cc(NCc3ccc(-c4c(C)noc4C)cc3)n2)c1,33
2,COc1ccc(CNC(=O)NC2CCN(c3ccnc(Nc4cc(OC)c(OC)c(OC)c4)n3)C2)cc1 (centres undefined),0
3,CS(=O)(=O)Nc1cccc(-c2cnc3[nH]cc(-c4ccc(CN)cc4)c3c2)c1,27
4,CC(=O)c1ccc(Nc2c(C(N)=O)cnc3cc(-c4c(C)noc4C)ccc23)cc1,0
